Shown are actives, neighbours in structure and some others; about 12% of the full set was active somewhere.
G9a block = inhibitors of human histone lysine methyltransferase G9a; Q96KQ7; G9a H3K9 monomethylation, AlphaScreen, 2 h; Potency, µM (top dose mostly 102 µM), without a hit: at the highest dose activity, negative = inhibition, usual class: inhibitors; 350,000 compounds, 8.8% hits; note: % is set by controls: 0 for no effect and ±100 for the full control effect; nearly all actives have a fitted effect of over 75% in size
Target sequence (Q96KQ7 913-1193 limits assumed): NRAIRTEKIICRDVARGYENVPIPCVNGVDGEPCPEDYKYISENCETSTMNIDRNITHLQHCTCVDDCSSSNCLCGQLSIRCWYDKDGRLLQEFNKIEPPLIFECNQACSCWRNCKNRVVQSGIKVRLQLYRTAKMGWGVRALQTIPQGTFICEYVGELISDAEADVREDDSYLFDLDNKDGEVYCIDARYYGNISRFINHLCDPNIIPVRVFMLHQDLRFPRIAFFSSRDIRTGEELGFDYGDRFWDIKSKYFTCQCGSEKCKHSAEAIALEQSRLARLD
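Enzyme 20 nM + cpd, 15 min RT; add b-H3K9 pep 500 nM / SAM 20 uM; 2 h RT; anti-H3K9me1 Ab 0.5 ug/mL + SA donor / anti-rabbit acceptor beads 20 ug/mL each, 10 min; AlphaScreen read.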
Sfp PPTase inh = inhibitors of Bacillus subtilis Sfp phosphopantetheinyl transferase; Q9F4F7; Biochemical Sfp PPTase activity, qHTS; Potency, µM, inactives show largest response in the series, negative = inhibition, hits mostly inhibitors; 310,000 compounds, 3.5% hits; AID 1490;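 note: the enzyme is Sfp with the accession as filed and its product quenches rhodamine fluorescence; 0% = enzyme reaction without inhibitor and -100% = no enzyme wells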
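After 15 min at room temperature with compound, 15 nM Sfp received 5 uM rhodamine-CoA plus 12.5 uM BHQ-2-ybbR (50 mM Hepes pH 7.6, 10 mM MgCl2). Rate came from the fluorescence difference over 30 min, ex 525/em 598 nm.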
JMJD2A Tudor = blocks the human JMJD2A Tudor domain; O75164; Potency, µM (top dose mostly 114 µM), for the others: at the highest dose activity change, negative = inhibition, most hits filed as inhibitors; 390,000 compounds, 4.4% hits; AlphaScreen JMJD2A-Tudor / H3K4me3 peptide binding; note: % is set by controls: 0 for no effect and ±100 for the full control effect; nearly all actives have a fitted effect of over 50% in size
HP1b binding inh = HP1-beta chromodomain-methylated histone interaction inhibition; P83916; AlphaScreen HP1-beta / biotin-H3K9me3 peptide binding; Potency, µM (doses to about 114 µM), inactives show at the highest dose activity change, negative = inhibition, hits mostly inhibitors; 390,000 compounds, 0.56% hits; note: nearly all actives have a fitted effect of over 70% in size
Target sequence (P83916 whole entry, looked up): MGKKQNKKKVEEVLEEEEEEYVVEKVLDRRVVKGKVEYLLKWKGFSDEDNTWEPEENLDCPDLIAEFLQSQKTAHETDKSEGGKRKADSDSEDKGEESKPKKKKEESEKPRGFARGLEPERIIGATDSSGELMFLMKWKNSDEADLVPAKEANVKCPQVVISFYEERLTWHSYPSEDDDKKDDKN
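AlphaScreen: HP1-beta (50 nM) preformed 30 min with biotin-H3(1-18)K9me3 peptide (50 nM) in PBS pH 7.4, 0.01% Tween-20. Compound added for 30 min at RT, then streptavidin donor/nickel chelate acceptor beads (10 ug/mL) for 30 min.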
PLK1 PBD block = PLK1 (human) polo-box domain binding inhibition; Plk1 PBD binding of FITC phosphopeptide, fluorescence polarization; Potency, µM, inactives show max response, negative = inhibition, actives largely listed as inhibitors; 360,000 compounds, 2.8% hits; note: series mostly up to about 57 µM; % is set by controls: 0 for no effect and ±100 for the full control effect; nearly all actives have a fitted effect of over 65% in size
BAZ2B inh = inhibitors of human BAZ2B bromodomain; 360,000 compounds, 4.4% hits; AID 504333; Potency, µM (doses to about 114 µM), for inactives: at the top dose activity change, negative = inhibition, most hits filed as inhibitors; Q9UIF8; AlphaScreen BAZ2B-H3K14Ac peptide displacement; note: % is set by controls: 0 for no effect and ±100 for the full control effect; nearly all actives have a fitted effect of over 60% in size
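Complex of BAZ2B and biotin-H3K14Ac (50 nM apiece) forms over 30 min at RT, then faces library compounds up to 110 uM for another 30 min; AlphaScreen beads added, 20 min dark incubation, luminescence read.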
Active calls of the source: *; ? = inconclusive; . = not tested or not shown; [ ] = dose if it differs, or a comment. Calls come from the whole dose curve; as a rule, active = well fitted curve in the direction sought with a large enough effect; inconclusive = small, poorly fitted or top-dose-only effect, or another doubt; inactive = no such curve, though single readings can be large; an effect the other way counts as inactive or inconclusive. Potency is the fitted concentration of half-maximal effect.

SMILES	G9a block	Sfp PPTase inh	JMJD2A Tudor	HP1b binding inh	PLK1 PBD block	BAZ2B inh
CN1C(=O)[C@@H]2[C@H](C1=O)[C@@H]1C(=O)Nc3ccccc3C(=O)N1[C@@H]2c1cccc(Br)c1	-9%[2.33 µM]	.	-7%	50%	-1%	7%
Nc1ccc2nc(-c3cccc(-c4nc5ccc(N)cc5[nH]4)n3)[nH]c2c1	11µM*	32µM*	45µM*	?	-1%	25µM*
O=C(Nc1ccccc1C(=O)O)/C(=C/c1ccc([N+](=O)[O-])cc1)NC(=O)c1ccc(Br)o1	45µM*	7.9µM*	-30%[57.1 µM]	-3%	-22%	-25%
O=C(NN1C(=O)/C(=C/c2cccc(O)c2)SC1=S)c1ccccc1O	-8%[59 µM]	0%	45µM*	-18%[57 µM]	-27%	45µM*
CCCc1cc(=O)[nH]c(SCC(=O)Nc2sc3c(c2C#N)CCC(C)C3)n1 (centres undefined)	50µM*	-15%	?	-14%	?	-26%
COCCCNC(=S)Nc1cccc(S(=O)(=O)NC2=NCCC2)c1	0%	19%	-11%	33%	-7%	1%
CCn1c(=O)c2c3c(sc2n2c(=S)[nH]nc12)CCC3	3.2µM*	-6%	7.9µM*	4%	-13%	8%
COc1cc(/C=C2\SC(=S)N(NC(=O)c3cccnc3)C2=O)ccc1O	?	8%	-16%	-19%	31%	45µM*
CC1=NN(c2ccccc2)C(=O)/C1=C\c1cn(C)c2ccccc12	11µM*	-10%	8.9µM*	16µM*	-10%	3.5µM*
CCNC(=O)Nc1cc(S(=O)(=O)Nc2ccc(OC)cc2)ccc1N1CCOCC1	18%[2.33 µM]	.	-5%	42%	4%	4%
Oc1c(C(c2ccccn2)N2CCC(Cc3ccccc3)CC2)cc(Cl)c2cccnc12 (centres undefined)	3.5µM*	?	50µM*	?	?	50µM*
Oc1ccc(N=Nc2c(O)ccc3ccccc23)cc1	8.9µM*	?	10µM*	?	-9%	6.3µM*
Cc1ccccc1CSc1nc2ccsc2c(=O)n1CCC(C)C	16%[59 µM]	.	42%	45%	.	3%
COc1ccc(NC(=O)CC(NCc2ccccn2)C(=O)O)cc1 (centres undefined)	8%	10%	13µM*	40%	-7%	3.2µM*
N#Cc1c(NCCO)nc(NCc2ccccc2)c2c1CCN(Cc1ccccc1)C2	?	-21%	?	-19%	?	45µM*
Cc1ccc(Cl)cc1N1CCN(C(=O)c2ccc3c(c2)N(Cc2ccccc2F)C(=O)c2ccccc2S3=O)CC1 (centres undefined)	-9%[59 µM]	.	-15%	17%	.	-24%
COC(=O)C(C)Sc1nc2c(c(=O)n(C)c(=O)n2C)n1CCC(C)C (centres undefined)	79µM*	-14%	12%	20%	-4%	-2%
CCCOC(=O)c1cccc(Nc2nc(CCC)cc(=O)[nH]2)c1	-46%[59 µM]	.	-10%	31%	.	-9%
CCOC(=O)N1CCN(S(=O)(=O)c2ccc(C(=O)NNc3nc4c(C)cc(C)cc4s3)cc2)CC1	45µM*	?	?	5%	-9%	-11%
CCCn1c(C)nc2c(NC3CCN(Cc4ccccc4)C3)nc(C)nc21 (centres undefined)	.	19%	.	.	.	.
CCCOc1ccc(-c2nn(-c3ccccc3)cc2/C=C2\SC(=S)N(C3CCS(=O)(=O)C3)C2=O)cc1 (centres undefined)	-31%	2%	-22%	12%	?	-10%
CCOc1ccc(NC(=O)COC(=O)Cc2ccsc2)cc1	.	.	-12%	29%	-5%	.
CC(C)N1CCN(c2ccc(OC[C@@H]3CO[C@@](Cn4cncn4)(c4ccc(Cl)cc4Cl)O3)cc2)CC1	-4%[21.5 µM]	15%	.	.	.	.
COc1cccc(-c2nc(CS(=O)(=O)CC(=O)N3CCN(c4ccccc4)CC3)c(C)o2)c1	-6%[59 µM]	.	?	8%	.	?
Cc1ccc(CNC(=O)Cn2cnc(C(=O)Nc3ccc(C)c(C)c3)n2)o1	.	.	?	43%	-21%	.
SMILES	G9a block	Sfp PPTase inh	JMJD2A Tudor	HP1b binding inh	PLK1 PBD block	BAZ2B inh
CCOc1ccc(CN(C)CC(=O)Nc2cccc(S(=O)(=O)N(C)c3ccccc3)c2)cc1	5µM*	-18%	22µM*	?	11%	.
C#CCOCCOCCOCCNc1nc(N2CCN(C(=O)C([C@@H](C)O)n3cc([C@@H](N)CCCCN)nn3)CC2)nc(N2CCN(C(=O)[C@H](CCC(=O)O)n3cc([C@@H](N)CCCCN)nn3)CC2)n1 (some centres undefined)	.	.	?	41%	5%	.
Cc1ccccc1NC(=O)Cn1c(=O)n(CCCCCC(=O)NCc2ccc3c(c2)OCO3)c(=O)c2sccc21	10%[59 µM]	.	-16%	15%	.	-3%
CN(C)c1ccc(-c2nc(-c3cccs3)c(-c3cccs3)[nH]2)cc1	8.9µM*	.	?	-21%	.	?
Nc1ccc2nn(-c3cc([N+](=O)[O-])ccc3O)nc2c1	40µM*	-6%	-12%	26%	-9%	-9%
O=C(Nc1ccc(N2CCOCC2)cc1)c1cc(F)c(F)cc1Cl	-4%[59 µM]	17%	-20%	17%	-5%	0%
Cc1cs/c(=N\N=C\c2ccccc2)n1Cc1ccco1	14µM*	-20%	35µM*	?	-4%	13µM*
CCOC(=O)C(C)Sc1nnc(Cc2cc(=O)[nH]c(=O)[nH]2)n1-c1ccc(Cl)cc1 (centres undefined)	?	-2%	?	13%	21µM*	3%
O=c1[nH]nc(Cc2ccc(Cl)cc2)c2ccccc12	8%[59 µM]	0%	-1%	42%	-2%	5%
CCCCn1c(N)c(N(CCOC)C(=O)C(C)Oc2ccc(Cl)cc2)c(=O)[nH]c1=O (centres undefined)	?	.	-12%	24%	-7%	-3%
O=C(O)C1CCCCC1C(=O)N1CCCC1 (centres undefined)	7%	27%	-1%	40%	3%	-1%
CC(C)c1nnc(NC(=O)C2CCN(C(=O)Nc3ccc(Cl)cc3)CC2)s1	9%	-6%	-10%	14%	-12%	7%
CCOC(CNC(=O)c1ccc2c(c1)ncn2-c1ccccc1OC)OCC	15%	12%	-5%	72%	-4%	-3%
Cc1nc(-c2ccc(F)cc2)c(CC(=O)N(C)CC(=O)Nc2ccc(Br)cc2C)s1	32µM*	.	-33%	6%	2%	-19%
Cc1cc(S(=O)(=O)Nc2cc3c(cc2NCc2ccccc2)n(C)c(=O)n3C)ccc1F	14µM*	.	-23%	4%	.	?
Cc1ccc(NC(=O)c2cc(N3C(=O)C=CC3=O)ccc2N2CCOCC2)cc1Cl	1.6µM*	4µM*	20µM*	?	4.7µM*	50µM*
CCOc1ccc(OCCOC(=O)CN2C(=O)NC3(CCCC3)C2=O)cc1	5%	.	-15%	5%	-8%	13%
COc1cccc(C2NC(=S)NC(C)=C2C(=O)c2ccccc2)c1OC (centres undefined)	22µM*	8%	-24%	43%	4%	?
CC1CCCN(S(=O)(=O)c2ccc(NC(=O)CN3CCN(C)CC3)cc2)C1 (centres undefined)	?	?	?	7%	-8%	79µM*
Clc1ccc(C2=NN(c3ccccc3)C(c3ccco3)C2)cc1 (centres undefined)	.	28µM*	248%	379%	-3%	14%
NNc1ncnc2c1cnn2-c1ccccc1	-49%[12.7 µM]	?	50µM*	20%	-5%	28µM*
CCC(=O)NC(c1ccc(OC)cc1)c1cc(Cl)c2cccnc2c1O (centres undefined)	-1%	5%	-15%	46%	-1%	-5%

Screening data deposited in PubChem by National Center for Advancing Translational Sciences (NCATS).
